Rows were chosen to be rich in hits. Some 2.5% of all compounds tested hit in one or more screens of this group.
EWS-Fli inh = blocks EWS/Fli oncoprotein-driven transcription | A673 NR0B1-luciferase reporter, viability-normalised | inhibition, % at 12.6 µM | 350,000 compounds, 0.67% hits | AID 651661;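 active = mean inhibition of at least 50% after viability correction, with every replicate also passing that limit; inconclusive = mean reaches 50% but only one of two replicates passes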;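 also: firefly luciferase signal divided by Alamar Blue viability fluorescence both relative to DMSO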
PAX8 reporter = inhibitors of PAX8 transcriptional activity in RMG-I cells. RMG-I TPO-luciferase reporter, SteadyGlo, 24 h. inhibition, % at 12.6 µM. 360,000 compounds, 1.2% hits;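 active = mean replicate inhibition at least 60% with every replicate also reaching 60%; inconclusive = only one of the two criteria is met; inactive = mean below 60% and not all replicates reaching 60%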;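 also: luciferase light reporting Pax8 driven TPO promoter activity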
F508del corr = correctors of CFTR F508del function in bronchial epithelial cells; CFBE cells, YFP halide quenching; stimulated with forskolin plus potentiator P3; % fluorescence drop versus neutral controls; activity (quench increase), % at 7.58 µM; 350,000 compounds, 0.36% hits; AID 720511;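 active = mean added fluorescence quench of at least 8% versus neutral control, with both replicates also reaching 8%; inconclusive = only one of the mean or replicate conditions met; inactive = mean below 8% and not both replicates reaching 8%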;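 also: cells transiently co-express mutant CFTR-F508del with the halide-sensitive YFP; corrector assay measuring rescue of mutant channel to the surface after 24 h compound exposure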
HIV Env fusion = inhibitors of HIV Env-mediated cell fusion. HeLa-JRFL Env/CEM21 cell fusion, luciferase. inhibition, % at 12.3 µM. 360,000 compounds, 1.1% hits. AID 651610;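 active = mean replicate inhibition score of at least 50 and every replicate individually at or above 50; inconclusive = only one of the two criteria met; inactive = mean below 50 and not all replicates reaching 50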
FXN GAA850 act = frataxin GAA850 promoter activation; HEK293 lucGAA850 FXN promoter luciferase reporter, 24 h; percent of 10 µM SAHA response; activation, % at 6 µM; 360,000 compounds, 0.56% hits; AID 540364;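 active = activation above the average of all compounds screened plus 3 SD, cutoff fixed separately per campaign, cut at about 7.5% in these data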
Numbers stand for hits; – = inactive; ? = inconclusive; · = no result shown; ! = not confirmed by another sample.

SMILES	EWS-Fli inh	PAX8 reporter	F508del corr	HIV Env fusion	FXN GAA850 act
CCC(=O)N1CC2(C1)[C@@H](c1ccccc1)[C@@H](CO)N2CC1CC1	–	–	–	·	·
O=C(NC1CCCCC1)C(c1cccs1)N(Cc1cccs1)C(=O)c1cccs1 (stereo not drawn)	·	–	·	94	–
COc1ccc(-n2nc3cc(C)c(NC(C)=O)cc3n2)cc1	50.6	–	–	–	–
O=C(Nc1ccccc1)N1CC(=O)N2[C@H](CO)[C@H](c3ccc(C#CC4CC4)cc3)[C@H]2C1	–	–	–	·	·
O=C(c1ccc(F)cc1)N1C[C@@H]2N[C@H](C1)C2c1ccc(-c2ccc(F)cc2)cc1 (stereo partly drawn)	–	84!	–	·	·
COc1ccc2c(c1)C(NC(=O)C(F)(F)F)CC2=O (stereo not drawn)	·	–	·	–	–
O=C(CSc1nnc(NC(=O)c2ccc(S(=O)(=O)N3CCOCC3)cc2)s1)Nc1ccccc1C(F)(F)F	–	69	–	·	–
C[C@H]1CCCCO[C@@H](CN(C)S(=O)(=O)c2ccc(Cl)cc2)[C@@H](C)CN([C@@H](C)CO)C(=O)c2cc(NS(=O)(=O)c3ccc(F)cc3)ccc2O1	–	62.6	–	–	·
Cc1cccc(NS(=O)(=O)c2ccc(-c3cnc(C4CC4)o3)cc2)c1C	·	74.9	–	–	–
COc1ccc2c(c1)C(O)C(CO)C(C(=O)O)C2 (stereo not drawn)	–	–	10.5	–	–
CCN(c1cccc(C)c1)S(=O)(=O)c1ccc(-c2cc(C)no2)s1	55.3	–	9.2	–	–
COCc1cn(CC[C@H]2CC[C@@H](NC(=O)Nc3ccccc3)[C@H](CO)O2)nn1	–	–	–	–	·
CC1CCCN(S(=O)(=O)c2ccc(C(=O)Nc3sc4c(c3C(N)=O)CCN(C)C4)cc2)C1 (stereo not drawn)	56.0	–	–	–	–
CCCCCc1ccc(OCCOCCn2c[n+](C)c3ccccc32)c(CCCCC)c1	·	·	·	·	–
COc1ccc(/C=C/c2c(-c3ccc(OC)cc3)oc3ccccc23)cc1	–	–	–	55.6	–
C[C@@H]1CN([C@H](C)CO)C(=O)c2cc(NS(C)(=O)=O)ccc2O[C@H]1CN(C)Cc1ccc(C(=O)Nc2ccccc2N)cc1	–	·	–	–	·
C[C@H](CO)N1C[C@H](C)[C@H](CN(C)CC2CCCCC2)Oc2ccc(NC(=O)NC3CCCCC3)cc2CC1=O	–	–	–	–	·
O=C(Nc1ccc(CN2CCOCC2)cc1)c1cc2ccccn2n1	56.0	–	–	–	–
CC(C)(C)N1C(=O)[C@H]2[C@@H](c3ccc(Br)cc3)N3C(=O)N(c4cccc(F)c4)C(=O)[C@@]3(Cc3ccccc3)[C@H]2C1=O	–	–	–	?	–
C[C@H](CO)N1C[C@H](C)[C@@H](CN(C)S(=O)(=O)c2ccc(C(F)(F)F)cc2)OCc2ccccc2-c2ccccc2C1=O	–	–	–	–	·
O=C(Cc1ccc(F)cc1)Nc1cccc(S(=O)(=O)N2CCCC2)c1	–	–	–	63.0	–
COC(=O)[C@]1(Cc2ccccc2)N[C@H](CN(C)C(=O)c2ccc(C(C)(C)C)cc2)[C@@H]2C(=O)N(Cc3ccccc3)C(=O)[C@@H]21	–	–	–	–	–
Cc1ccc(S(=O)(=O)N(C)C)cc1NC(=O)C(C)N(C)CCOc1ccc(Cl)cc1 (stereo not drawn)	–	–	–	69.2	–
Cc1nnc(SC(=O)N2c3ccccc3Sc3ccccc32)s1	·	·	·	69	–
CCN(CC)c1ccc(C(=O)NNC(=O)CCNC(=O)c2ccccc2)cc1	–	–	–	·	–
SMILES	EWS-Fli inh	PAX8 reporter	F508del corr	HIV Env fusion	FXN GAA850 act
Cc1cc(Cl)cc(C)c1OCCn1ccnc1	–	–	12.6	–	–
Cc1ccc(C)c(NS(=O)(=O)c2ccc(-c3cnc(C4CC4)o3)cc2)c1	·	84.8	–	–	–
Cc1cccc(NC(=O)C2CCN(S(=O)(=O)c3c(C)noc3/C=C/c3ccco3)CC2)n1	·	62	·	–	–
S=C(NCC1CCCO1)N1CCN(c2cccc(Cl)c2)CC1 (stereo not drawn)	–	–	–	–	–
COc1cc(/C=C2\SC(=Nc3ccc(O)cc3)NC2=O)cc(OC)c1O	–	–	–	–	–
C=C1C(=O)O[C@@H]2C[C@@H](C)[C@@H]3C=CC(=O)[C@@]3(C)[C@@H](OC(C)=O)[C@H]12	62	102	–	129	·
